# Source: PubChem BioAssay (NCI)
# The panel holds about 83,000 compounds, 20% with a hit somewhere; the sample as a whole holds those more often.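 A percent growth of 40 corresponds to 60% growth inhibition; 0 means no net growth; -100 means all cells died. Active threshold: below 10.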 Unmarked numbers belong to inactive results. Activity calls are given as the source filed them.
# Tested on: COLO 205 colon
# Assay: NCI-60 one-dose screen, 48 h (100 = growth as untreated, 0 = no growth, -100 = all killed)
# Details: 10 µM unless noted
row,Structure (SMILES),growth
1,COc1cc(/C=C\c2cc(OC)c(OC)c(OC)c2)cc(N/C=C\C(=O)c2cc(OC)c(OC)c(OC)c2)c1OC,3.1% (active)
2,N#C[S-].[Au+].c1ccc(CN2[CH-]N(Cc3ccccc3)C(c3ccccc3)=C2c2ccccc2)cc1,-76.9% (active)
3,O=[N+]([O-])c1ccc(OP(=O)(CCl)N(CCCl)CCCl)cc1 (stereo not drawn),112%
4,O=C1CC2(CC3(Cl)C(Cl)=C(Cl)C2(Cl)C3(Cl)Cl)C(=O)O1 (stereo not drawn),126%
5,COc1cc2c(cc1OCCCCCn1c(-c3ccco3)nc3ccccc31)N=C[C@@H]1CCCN1C2=O,4.57% (active)
6,O=C(O)c1ccc([S-])cc1.[Au+].c1ccc(CN2[CH-]N(Cc3ccccc3)C(c3ccccc3)=C2c2ccccc2)cc1,-66.5% (active)
7,N#C[Se]Cc1cc(-c2ccccc2)n(-c2ccc(S(N)(=O)=O)cc2)n1,-83.4% (active)
8,COc1cc2c(cc1OCCCCn1c(-c3cccs3)nc3ccccc31)N=C[C@@H]1CCCN1C2=O,-73.5% (active)
9,COc1ccc(/C=C\c2cc(OC)c(OC)c(OC)c2)cc1OCC(=O)Nc1nc2ccc(F)cc2s1,32.3%
10,O=C(Nc1ccc([N+](=O)[O-])cc1)C(Cl)(Cl)Cl,107%
11,C[CH2][Sn]([Cl])([Cl])[CH2]C.Oc1ccccc1C=NCCN=Cc1ccccc1O,116%
12,C[N+]12CN3CN(CN(C3)C1)C2,99.4%
13,C[C@]12CC[C@@H]3c4ccc(Oc5nc(N6CC6)nc(N6CC6)n5)cc4CC[C@H]3[C@@H]1CCC2=O,32.5%
14,c1ccc(COc2ccc3[nH]cc(CCN(Cc4ccccc4)Cc4ccccc4)c3c2)cc1,101%
15,[Au+].[N-]=C=O.c1ccc(CN2[CH-]N(Cc3ccccc3)C(c3ccccc3)=C2c2ccccc2)cc1,92.5%
16,CC1=C(CCCNS(C)(=O)=O)C2=C(C)C3(CC3)[C@@](C)(O)C(=O)C2=C1,-61% (active)
17,C[C@]12CC[C@H]3[C@@H](CC[C@]4(O)C[C@@H](O[C@@H]5O[C@H](CO)[C@@H](O[C@@H]6OC[C@@H](O)[C@H](O)[C@H]6O)[C@H](O)[C@H]5O)CC[C@]34C=O)[C@@]1(O)CC[C@@H]2C1=CC(=O)OC1,17.8%
18,CN1C(=O)N[C@H]2[C@@H]3NC(=O)c4ccc(Br)n4[C@@H]3C[C@]21O,-49.5% (active)
19,COC1OC(CO)C(O)C(O)[CH]1[Hg][O]C(C)=O (stereo not drawn),98%

row,Structure (SMILES),growth
1,OCc1ccc2c(c1)OCO2,108%
2,Nc1nnnc2nc[nH]c12,6.07% (active)
3,CC1CCCC(C[N+](C)(C)C)C1=O (stereo not drawn),118%
4,CNC(=O)Oc1cccc(C(F)(F)F)c1,107%
5,COc1cc2c(cc1OCCCn1c(-c3ccccn3)nc3ccccc31)N=C[C@@H]1CCCN1C2=O,9.33% (active)
6,CCCCCCCOC(C(=O)OCCN(CC)CC)(c1ccccc1)c1ccccc1,95.3%
7,CC(=O)OCC1O[C@@H]([S-])C(OC(C)=O)[C@H](OC(C)=O)[C@@H]1OC(C)=O.[Au+].c1ccc(CN2[CH-]N(Cc3ccccc3)C(c3ccccc3)=C2c2ccccc2)cc1,13.8%
8,COc1ccc(C(=O)c2sc3nc4c(cc3c2N)N2CCC4CC2)cc1OC,97.1%
9,CC(CC1CCCCC1)NCc1ccccc1 (stereo not drawn),103%
10,COc1ccc(/C=C\c2cc(OC)c(OC)c(OC)c2)cc1OCC(=O)Nc1nc2ccc(C(F)(F)F)cc2s1,95.3%
11,O=C1CCC2(O)[C@@H]3Cc4ccc(O)c5c4[C@]2(CCN3Cc2ccoc2)C1O5 (stereo partly drawn),105%
12,C/C(=C\c1cc(C(F)(F)F)nn1CCNC(=O)OC(C)(C)C)[C@@H]1C[C@@H]2O[C@]2(C)CCC[C@H](C)[C@H](O)[C@@H](C)C(=O)C(C)(C)[C@@H](O)CC(=O)O1,30.6%
13,CC(C)CCC(=O)O[C@H]1CC[C@H]2[C@@H]3CCC4=CC(=O)CC[C@]4(C)[C@H]3CC[C@]12C,106%
14,ClCCN(CCCl)Cc1ccc(Nc2ccnc3cc(Cl)ccc23)cc1,50.6%
15,COc1cc(NC(C)CCCNC2CN3CCC2CC3)c2ncccc2c1 (stereo not drawn),35.3%
16,C=CCCCN=C=S,91.2%
17,CCN(CC)CCOC(=O)C(OC(C)C)(c1ccccc1)c1ccccc1,98%
18,CCC1(C(C)C)C(=O)NC(=S)NC1=O,123%
19,CC[C@]12C=CCN3CC[C@]4(C(=C(C(=O)OC)C1)Nc1cc(OC)c(OC(C)=O)cc14)[C@@H]32,-22.8% (active)
